Data as given in PubChem BioAssay AID1347076 (National Center for Advancing Translational Sciences (NCATS), 2019).
The whole screen tested about 400,000 compounds, of which about 13,000 (3.2%) were called active. Not shown: some 18% with an inconclusive outcome. This is one part of a sample in which actives are shown more often than they occur. Calls follow the shape of the dose curve; as a rule, active = well fitted cell-killing curve with a large enough effect; inconclusive = small, poorly fitted or top-dose-only effect, or effect the other way; inactive = flat fitted curve, though single readings scatter.

Assay: qHTS assay for MDR1-selective chemotherapeutics: Primary screen using the drug-selected MDR subline cells KB-V1; also: nearly all actives have a fitted effect of over 60% in size
Details: KB-V1 MDR cells viability, CellTiter-Glo, 72 h; series mostly up to 46.1 µM; activity change, negative = cytotoxicity: at the top concentration
Method in brief: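 Cytotoxicity toward P-gp-expressing KB-V1 cells was determined as loss of CellTiter-Glo luminescence after 72 h at 37 degrees C. Compounds were tested in quantitative HTS format across a concentration range, with curves fitted to normalized data.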
% is scaled to controls: 0 for no effect and ±100 for the full control effect; potency is read from the fitted curve at half-maximal effect.

Structure (SMILES) | activity change, negative = cytotoxicity | Potency
O[C@@H]1C[C@H](c2ccccc2)N(Cc2cccs2)C[C@H]1n1cc(C2CC2)nn1 | 18.2% (inactive) | –
Cc1cc2cc3c(N)[nH]nc3nc2cc1C | – | 7.31 µM (active)
COc1ccccc1N=Cc1c(O)c2ccccc2oc1=O | 12.6% (inactive) | –
CC(C)(C)OC(=O)N1CCC(c2c(C(=O)Nc3ccc4c(c3)OCO4)cnn2-c2ccccc2)CC1 | -13.9% (inactive) | –
Cc1ccc(NC(=O)CSc2cccc3cccnc23)c(C)c1 | -30.1% (inactive) | –
Cc1ccc(S(=O)(=O)N2C[C@H]3n4c(=O)ccc(=O)n4C[C@H](OC(=O)NC4CCCC4)[C@@]3(O)C2)cc1 | 6.2% (inactive) | –
CC(OC(=O)c1cccc(S(=O)(=O)N2CCOCC2)c1)C(=O)NCC1CCCCC1 (stereo not given) | 2.96% (inactive) | –
CCOc1ccc(-c2n[nH]c(=S)n2/N=C/c2cc3c(cc2[N+](=O)[O-])OCO3)cc1 | -20.5% (inactive) | –
COc1ccc(N)cc1NC(=O)CN1CCOCC1 | 16.4% (inactive) | –
O=C(NCCCN1CCOCC1)c1ccc(N2CCCC2)c([N+](=O)[O-])c1 | -11.8% (inactive) | –
CC1(C(=O)NS(=O)(=O)c2ccccc2)CCN1C(=O)Cc1ccc(-c2ccccc2)cc1 (stereo not given) | 2.72% (inactive) | –
C=CCn1c(SCCOc2ccc(OC)cc2)nnc1C(NC(=O)c1ccc(OC)cc1)C(C)C (stereo not given) | – | 11.6 µM (active)
CCCCn1c(SCC(=O)NCCc2ccc(OC)c(OC)c2)nc2c1c(=O)n(C)c(=O)n2C | 0% (inactive) | –
O=C1CCC(C(=O)OCC(=O)Nc2ccc(OC(F)F)cc2)=NN1 | 27.2% (inactive) | –
Cc1cc(NC(=O)CSc2nnc(-c3ccco3)n2N)no1 | -12.3% (inactive) | –
Cc1ccc(C(=O)CSc2nc(-c3ccccc3)nc3c2CCCC3)c(C)c1 | 0% (inactive) | –
CN(C)c1ccc(NC(=O)CSc2nc(-c3ccco3)cc(C(F)(F)F)n2)cc1 | -4.3% (inactive) | –
O=C(O)c1ccccc1-c1cccc2nncn12 | 0.0342% (inactive) | –
COc1cccc(NC(=O)CSC2=Nc3ccccc3C3=NC(CC(=O)NC4CCCCC4)C(=O)N23)c1 (stereo not given) | 2.59% (inactive) | –
Cc1cccc(-n2c(SCC(N)=O)nc3c(oc4ccccc43)c2=O)c1 | -18.9% (inactive) | –
CN1C(=O)C(CC(N)=O)N(NC(=O)c2ccc(Cl)cc2)C1=S (stereo not given) | 1.63% (inactive) | –
CCOC(=O)c1cc(-c2ccccc2)n(-c2cccc(C(=O)Nc3cc(OC)cc(OC)c3)c2)c1C | 17.9% (inactive) | –
Cc1c(NC(=O)c2cc(=O)c3ccccc3o2)c(=O)n(-c2ccccc2)n1C | 0% (inactive) | –
CC(=O)c1ccccc1NC(=O)C1CC(=O)N(c2ccc3c(c2)OCCO3)C1 (stereo not given) | – | 16.4 µM (active)

Structure (SMILES) | activity change, negative = cytotoxicity | Potency
Cc1cccc(C(=O)OCC(=O)Nc2ccc(F)cc2)c1 | 2.36% (inactive) | –
Nc1cccc(OCCCCCOc2cccc(N)c2)c1 | -6.44% (inactive) | –
CSc1nc2ccc(S(=O)(=O)N3CCc4ccccc43)cc2s1 | – | 3.66 µM (active)
COc1ccc(C(=O)Nc2nc(-c3ccc(OC)cc3)c(-c3ccc([N+](=O)[O-])cc3)s2)cc1 | -2.17% (inactive) | –
CCOc1cc(N2CCOCC2)c(OCC)cc1NC(=O)COc1cccc2cccnc12 | – | 5.17 µM (active)
Cc1ccccc1CSCCNC(=O)c1ccc(N(C)S(=O)(=O)c2ccccc2)cc1 | – | 13 µM (active)
COCCn1c(SCC(=O)Nc2cc(OC)ccc2OC)nc2c(c1=O)SC(C)C2 (stereo not given) | -7.8% (inactive) | –
CC(=O)c1cccc(-c2cnc3c(NC=O)cc(-c4ccc(N(C)C)cc4)cn23)c1 | – | 18.4 µM (active)
CN(CC(=O)Nc1ccc(F)cc1)CC(=O)Nc1ccc(Cl)c(S(=O)(=O)N2CCOCC2)c1 | 16.4% (inactive) | –
Cc1ccc(C(=O)Nc2ccc(OCc3cc(=O)n4c5c(sc4n3)CCCC5)cc2)cc1 | -2.43% (inactive) | –
O=C(Nc1ccc(Cl)cc1)Nc1ccc(C(=O)N2CCOCC2)cc1 | -1.12% (inactive) | –
CC1(C(=O)NS(=O)(=O)c2cccc(F)c2)CCN1C(=O)Cc1ccc(Cl)cc1Cl (stereo not given) | 2.99% (inactive) | –
CC1(c2cccc(N)c2)OCCO1 | 14.4% (inactive) | –
COc1cc(C(=O)OCCCN2CCOCC2)cc(OC)c1OC | -11.7% (inactive) | –
C=CCc1ccc(OCCOc2cccc(/C=N/n3cnnc3)c2)c(OC)c1 | -18.5% (inactive) | –
Cc1cccc(C=CC(=O)c2ccc(Cl)cc2)c1 | -4.15% (inactive) | –
O=C(NC(c1ccc(Cl)cc1)c1cnccn1)C1CCN(Cc2ccc(Cl)cc2)CC1 (stereo not given) | -6.8% (inactive) | –
C=CC[n+]1c(-c2ccc(C)cc2)csc1NNC(=O)Nc1ccccc1 | – | 14.6 µM (active)
Cc1nc(C(F)(F)F)ccc1C(=O)N1CCC1(C)C(=O)NS(=O)(=O)c1ccccc1 (stereo not given) | 2.14% (inactive) | –
COc1ccc(NC(=O)C2(C)Cc3c(-c4cccc(NC(C)=O)c4)ccnc3O2)cc1 (stereo not given) | 0% (inactive) | –
N#CC1(Nc2ccc3c4c(cccc24)CC3)CCCCC1 | 10.3% (inactive) | –
CC(C)Oc1cc(F)ccc1-c1cc(C(=O)Nc2ccc(F)cc2)[nH]n1 | -24.1% (inactive) | –
CCN(c1ccc2c(c1)OCO2)S(=O)(=O)c1cc(Br)cc2c1N(C(=O)C1CC1)CC2 | – | 5.17 µM (active)
CC(C)CC(=O)Nc1cc(C(F)(F)F)ccc1N1CCOCC1 | -6.92% (inactive) | –

Structure (SMILES) | activity change, negative = cytotoxicity | Potency
CC(C)(C)c1ccc(C(=O)NCCC(=O)NCc2ccco2)cc1 | -16.8% (inactive) | –
COc1cc2[nH]c(C)c(CCN3CCN(c4ccccc4)CC3)c2cc1OC | -6.06% (inactive) | –
Cc1ccc(CC2(C)C(=O)Nc3ccc(OC(F)(F)F)cc32)cc1 (stereo not given) | 2.43% (inactive) | –
Cc1cccc(CN2CCN(C3CN(Cc4cn(Cc5ccccc5F)nn4)S(=O)(=O)C3)CC2)c1 (stereo not given) | -1.94% (inactive) | –
O=C(NC1CCCC1)c1cc(-c2ccccc2)on1 | – | 16.4 µM (active)
COc1ccc(C(=O)NCc2nnc(SCCOc3ccccc3)n2C)cc1 | -6.27% (inactive) | –
O=C(NCc1ccc2c(c1)OCO2)c1c(O)nc2sccn2c1=O | – | 8.2 µM (active)
C=CCn1c2c(c3ccccc31)CCC2 | 0.716% (inactive) | –
O=C(Nc1cccc(-c2nnc(-c3ccccc3)o2)c1)C1CCCO1 (stereo not given) | -7.48% (inactive) | –
COc1ccc(N(CCC#N)S(=O)(=O)c2ccc(Cl)cc2)cc1 | – | 16.4 µM (active)
C[C@H](O)[C@@H]1C(=O)N2CCc3c([nH]c4ccccc34)[C@@H]2C[C@@H]1N(C)C(=O)Nc1ccc(F)cc1 | 0.0676% (inactive) | –
Brc1nc2ncnc(NCc3ccco3)c2[nH]1 | -7.71% (inactive) | –
CCCCCCNC(=O)O[C@H]1CN(C(=O)OC(C)C)N(C(=O)OC(C)C)[C@@H]2CN(S(=O)(=O)c3ccc(C)cc3)C[C@]12O | -29.2% (inactive) | –
CC(C)c1cc(C(N)=O)c(NC(=O)c2cccc(COc3ccc(Br)cc3)c2)s1 | – | 20.6 µM (active)
COc1cc(C(=O)NCc2nnc(SCC(=O)c3ccc(Cl)cc3)o2)cc(OC)c1OC | -4.15% (inactive) | –
COc1ccc(NC(=O)CCCN2C(=O)CCn3nc(-c4cn(C)c5ccccc45)cc32)cc1OC | 11.5% (inactive) | –
COc1ccccc1/C=C/C(=O)NC1CC2CCC1C2 (stereo not given) | -12.1% (inactive) | –
Cc1nonc1NC(=O)c1oc2ccccc2c1C | -3.1% (inactive) | –
C=CCn1nc(C(=O)OCC)cc1-c1sc(NC(=O)c2ccccc2)nc1C | -21.4% (inactive) | –
CC(C)c1ccc(S(=O)(=O)NC2CCCC2)cc1 | -29.7% (inactive) | –
COc1ccc2nc(N3CCCC(O)C3)c(C#N)cc2c1 (stereo not given) | 20.8% (inactive) | –
COc1ccc(-c2ccc(Nc3ccc(S(=O)(=O)N4CCCC4)cc3)nn2)cc1OC | – | 13 µM (active)
O=C(c1cnn(-c2ccc(Cl)cc2)c1)c1ccccc1O | -26.8% (inactive) | –
Cc1ccc2nc(-c3ccco3)c(Cc3cccc(Cl)c3)n2c1 | 1.67% (inactive) | –

Structure (SMILES) | activity change, negative = cytotoxicity | Potency
N#Cc1cccc(Nc2c3c(nc4ccccc24)CCCC3)c1 | 0% (inactive) | –
Cc1ccc(/C=N/NC(=O)COc2ccccc2-c2ccccc2)cc1 | – | 1.03 µM (active)
Cc1cc(OCCCC(=O)Nc2cc(S(=O)(=O)N3CCOCC3)ccc2N2CCOCC2)ccc1Cl | – | 13 µM (active)
CCOc1ccc(-c2nonc2NC(=O)c2oc3ccc(C)cc3c2C)cc1OCC | 4.56% (inactive) | –
CCc1nc2ccc(C(=O)N3CCN(c4cc(Cl)ccc4C)CC3)cc2nc1CC | 0% (inactive) | –
COc1ccc(OC)c(NC(=O)c2cc(-c3cc(F)ccc3OCC3CCCO3)n[nH]2)c1 (stereo not given) | -1.76% (inactive) | –
COCCN(CCOC)S(=O)(=O)c1ccc(C(=O)Nc2nc3c(s2)CCc2ccccc2-3)cc1 | – | 8.2 µM (active)
Cc1ccc(C(=O)N[C@H](C(=O)N2CCN(c3ncccn3)CC2)C(C)C)cc1 | -6.89% (inactive) | –
O=C(Nc1ncc2c(n1)-c1ccccc1OC2)c1ccc(Cl)cc1 | -0.505% (inactive) | –
c1cc(-c2ccc3[nH]ccc3c2)n2ccnc2c1 | 0% (inactive) | –
O=C(NCc1cccnc1)c1cc(C2CCCCN2C(=O)CCc2ccccc2)on1 (stereo not given) | -5.51% (inactive) | –
CC(=O)C[C@@H]1OC[C@H](C)N1S(=O)(=O)c1ccc(C)cc1 | -6.62% (inactive) | –
CC1(C)Cc2cccc(OCC(=O)NCc3ccccc3)c2O1 | -22.5% (inactive) | –
Fc1ccc(-c2nn(-c3ccccc3Cl)c3c2cnc2ccccc23)cc1 | -20.6% (inactive) | –
COc1ccc(NC(=O)c2sc(=O)n(Cc3ccc(S(=O)(=O)N(C)C)cc3)c2C)cc1 | – | 9.2 µM (active)
Oc1[nH]c2ccccc2c1N=Nc1c(F)c(F)c(F)c(F)c1F | -0.892% (inactive) | –
CC(C)(C)OC(=O)NNc1c2ccccc2nc2ccccc12 | – | 9.2 µM (active)
CSc1ncccc1C(=O)N1CCCC(CCC(=O)NCc2ccccc2F)C1 (stereo not given) | -19.4% (inactive) | –
N=c1n(Cc2ccc(Cl)cc2)c2ccccc2n1CC(O)c1ccco1 (stereo not given) | – | 20.6 µM (active)
O=C(CN1CCN(c2ccc(F)cc2)CC1)Nc1ccccc1 | -0.53% (inactive) | –
CC1(C(=O)Nc2cccc(Oc3ccccc3)c2)CCN1Cc1ccccc1Cl (stereo not given) | -7.82% (inactive) | –
CN(Cc1cccnc1)C(=O)c1cc(COc2ccc3ncccc3c2)on1 | – | 5.17 µM (active)
O=C(NOCc1ccccc1)c1cccc([N+](=O)[O-])c1 | -0.0129% (inactive) | –
